According to PubChem BioAssay:
This is one part of the list. The source made the active and inactive calls.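 How the source made its calls, unless noted: active means membrane potential signal moved up or down beyond 5 SD of buffer control wells, in both duplicate plates, actives on both sides; inactive means the rest.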

What was measured:
[1] = nonspecific voltage dye response without TRPC6 – cell-based, parental HEK293, counter-screen for TRPC6 modulator project, confirmation (AID 488924;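 active means membrane potential signal moves up or down beyond 5 SD from buffer-only wells, on both duplicate plates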); details: parental HEK293, membrane potential dye fluorescence; at 10 µM
[2] = membrane potential response modulators in host HEK293 cells – cell-based, second counter-screen, parental HEK293, membrane potential dye, counter-screen for TRPC6 modulator project, confirmation (AID 488926;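 active means membrane potential signal drops by more than 5 SD from the mean control signal, in both duplicate plates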;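 on inhibition: plate controls were acetylcholine ECmax control wells for no effect and buffer only wells for full effect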); details: parental HEK293, membrane potential dye fluorescence, at 10 µM, after compound, maximal acetylcholine stimulation; hits give high values
[3] = test system: Transient receptor potential cation channel subfamily C member 4 (mouse); test: off-target membrane potential effects via mouse TRPC4 – cell-based, HEK293 TRPC4/mu-opioid, membrane potential dye, selectivity assay for TRPC6 modulator project, confirmation (AID 488927); details: membrane potential fluorescence, at 10 µM;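 on percent change from control (negative = decrease, positive = increase): plate controls were assay buffer wells for no effect and DAMGO maximal-effect wells for full effect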
[4] = test system: TRPC4 (transient receptor potential cation channel C4), mouse; test: DAMGO-evoked mouse TRPC4 response blockade – cell-based, second screen, HEK293 TRPC4/mu-opioid, membrane potential dye, selectivity assay for TRPC6 modulator project, confirmation (AID 488928;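 active means drop in membrane potential signal beyond 5 SD of the control wells in both duplicate plates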;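 further: TRPC4 counter screen for TRPC6 hits run under conditions tuned for TRPC6 not TRPC4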); details: membrane potential dye fluorescence, at 10 µM, stimulated with maximal-effect DAMGO; hits give high values
[5] = target: Short transient receptor potential channel 6 (Mus musculus) (UniProt Q61143); test: blockers of TRPC6 cation channel activity – HEK293 cells, membrane potential dye, duplicate, confirmation (AID 488960;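 active means fluorescence ratio falls more than 5 SD below the full-stimulation control mean, in both duplicate runs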;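 on inhibition: integrated fluorescence ratio of peak minus minimum over baseline after agonist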); details: ACh-evoked depolarization, at 10 µM; hits give high values
Short transient receptor potential channel 6 (Mus musculus), sequence (Q61143 whole entry, looked up): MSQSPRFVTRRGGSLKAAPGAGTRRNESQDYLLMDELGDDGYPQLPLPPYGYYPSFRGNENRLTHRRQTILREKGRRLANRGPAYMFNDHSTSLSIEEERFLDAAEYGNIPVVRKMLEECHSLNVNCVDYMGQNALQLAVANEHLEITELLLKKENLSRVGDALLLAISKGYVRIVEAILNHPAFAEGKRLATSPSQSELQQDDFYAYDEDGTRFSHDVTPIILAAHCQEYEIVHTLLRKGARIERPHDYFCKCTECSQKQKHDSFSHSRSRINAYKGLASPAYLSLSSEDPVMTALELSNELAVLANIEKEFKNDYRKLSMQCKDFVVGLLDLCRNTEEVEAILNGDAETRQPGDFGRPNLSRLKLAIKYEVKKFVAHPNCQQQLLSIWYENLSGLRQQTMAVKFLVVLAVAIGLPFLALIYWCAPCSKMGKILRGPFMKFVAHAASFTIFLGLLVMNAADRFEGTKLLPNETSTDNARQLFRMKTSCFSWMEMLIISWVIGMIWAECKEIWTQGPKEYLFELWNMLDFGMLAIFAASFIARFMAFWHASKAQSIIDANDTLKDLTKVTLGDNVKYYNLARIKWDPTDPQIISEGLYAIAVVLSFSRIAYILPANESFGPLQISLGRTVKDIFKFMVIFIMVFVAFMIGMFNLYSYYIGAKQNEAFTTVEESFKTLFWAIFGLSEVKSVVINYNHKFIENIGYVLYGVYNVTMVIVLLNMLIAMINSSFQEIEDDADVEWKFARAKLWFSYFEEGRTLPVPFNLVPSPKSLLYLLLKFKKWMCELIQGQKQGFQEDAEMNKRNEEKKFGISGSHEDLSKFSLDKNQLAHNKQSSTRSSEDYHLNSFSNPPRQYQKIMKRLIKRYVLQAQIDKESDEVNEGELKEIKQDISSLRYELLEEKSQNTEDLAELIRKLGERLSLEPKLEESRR

[6] = target: Short transient receptor potential channel 6 (Mus musculus) (UniProt Q61143); test: mouse TRPC6 channel activators, confirmation, HEK293 cells, membrane potential dye, duplicate (AID 488961;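 active means ratio signal rise beyond 5 SD above unstimulated control wells' mean, seen in both duplicate runs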;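 on activation: plate controls were buffer EC0 wells for no effect and acetylcholine ECmax response for full effect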); details: HEK293-TRPC6 membrane potential dye fluorescence, FDSS, at 10 µM; hits give high values
[7] = target: Potassium voltage-gated channel subfamily KQT member 1 (Homo sapiens) (UniProt P51787); test: blockers of human KCNQ1 channel – cell-based, Tl flux, duplicate, confirmation (AID 588353;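 active means primary screen active, with duplicate mean exceeding buffer control mean plus 3 SD of buffer wells, cut at about 28% in these data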;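 further: 0% = buffer control ratio and 100% = XE991 inhibitor control ratio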); details: KCNQ1 cell line, FluxOR thallium flux fluorescence, at 10 µM, hits give high values
Potassium voltage-gated channel subfamily KQT member 1 (Homo sapiens), sequence (P51787 whole entry, looked up): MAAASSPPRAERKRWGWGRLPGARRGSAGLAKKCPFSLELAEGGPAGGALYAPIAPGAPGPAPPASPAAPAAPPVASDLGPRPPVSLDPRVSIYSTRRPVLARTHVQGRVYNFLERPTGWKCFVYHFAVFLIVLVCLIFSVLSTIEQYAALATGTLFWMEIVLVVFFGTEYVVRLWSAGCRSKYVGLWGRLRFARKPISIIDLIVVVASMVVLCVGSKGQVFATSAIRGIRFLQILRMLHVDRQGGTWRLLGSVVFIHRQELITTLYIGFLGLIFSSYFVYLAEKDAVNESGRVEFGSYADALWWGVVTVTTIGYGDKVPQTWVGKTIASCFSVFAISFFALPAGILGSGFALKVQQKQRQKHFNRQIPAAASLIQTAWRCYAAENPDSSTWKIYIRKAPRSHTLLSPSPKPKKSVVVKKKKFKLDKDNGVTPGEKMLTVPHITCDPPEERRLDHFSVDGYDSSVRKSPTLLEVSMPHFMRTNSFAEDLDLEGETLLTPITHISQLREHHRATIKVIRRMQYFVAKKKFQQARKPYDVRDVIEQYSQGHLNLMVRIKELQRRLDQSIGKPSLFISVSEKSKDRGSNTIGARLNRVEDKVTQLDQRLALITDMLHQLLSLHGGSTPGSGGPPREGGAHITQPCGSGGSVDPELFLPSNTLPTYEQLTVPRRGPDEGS

[8] = nonspecific activity in CHO-K1 cells without KCNQ1 – parental CHO cells, Tl flux, counter-screen for KCNQ1 inhibitor project (AID 588366;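 active means mean of duplicate thallium-flux fluorescence ratios in parental host cells more than 5 SD below the buffer control mean, cut at about 0.38 in these data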;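 further: ratio is peak minus minimum fluorescence divided by baseline fluorescence; actives read low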); details: parental CHO-K1, FluxOR thallium flux fluorescence ratio; at 10 µM; hits give low values; zero means no signal rise above baseline
[9] = target: Potassium voltage-gated channel subfamily KQT member 2 (Rattus norvegicus) (UniProt O88943); test: block of rat KCNQ2 potassium channel – cell-based, selectivity assay for KCNQ1 inhibitor project (AID 651746;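 active means mean percent inhibition of the KCNQ2 thallium signal more than 5 SD above the buffer-only control wells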;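 further: KCNQ2 expressed in CHO cells; 0% = buffer control wells and 100% = XE-991 inhibitor control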); details: KCNQ2 cells, FluxOR thallium flux fluorescence, at 10 µM; hits give high values
Potassium voltage-gated channel subfamily KQT member 2 (Rattus norvegicus), sequence (O88943 whole entry, looked up): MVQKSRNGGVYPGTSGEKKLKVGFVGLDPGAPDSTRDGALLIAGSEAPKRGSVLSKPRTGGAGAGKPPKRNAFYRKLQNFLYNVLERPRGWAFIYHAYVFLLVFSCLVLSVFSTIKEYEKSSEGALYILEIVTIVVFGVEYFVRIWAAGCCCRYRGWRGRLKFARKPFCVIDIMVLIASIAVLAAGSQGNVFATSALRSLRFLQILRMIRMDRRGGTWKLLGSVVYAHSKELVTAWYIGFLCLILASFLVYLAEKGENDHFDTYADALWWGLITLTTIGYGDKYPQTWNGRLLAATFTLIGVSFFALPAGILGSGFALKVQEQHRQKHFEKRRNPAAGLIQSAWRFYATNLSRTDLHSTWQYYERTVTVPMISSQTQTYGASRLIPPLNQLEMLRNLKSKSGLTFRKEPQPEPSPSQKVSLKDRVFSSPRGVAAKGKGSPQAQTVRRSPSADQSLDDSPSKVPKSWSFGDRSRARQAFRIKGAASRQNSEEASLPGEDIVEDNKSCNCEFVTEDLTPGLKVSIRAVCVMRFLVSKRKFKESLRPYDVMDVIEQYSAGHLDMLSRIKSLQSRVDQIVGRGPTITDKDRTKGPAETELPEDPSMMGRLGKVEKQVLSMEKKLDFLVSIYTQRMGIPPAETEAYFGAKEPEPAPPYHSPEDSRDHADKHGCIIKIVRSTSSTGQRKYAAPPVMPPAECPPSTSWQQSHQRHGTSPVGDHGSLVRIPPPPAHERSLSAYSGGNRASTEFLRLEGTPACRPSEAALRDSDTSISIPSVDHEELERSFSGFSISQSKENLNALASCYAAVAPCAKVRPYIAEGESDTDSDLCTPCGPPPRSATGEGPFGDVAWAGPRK

[10] = target: Potassium voltage-gated channel subfamily E member 1 (Homo sapiens) + Potassium voltage-gated channel subfamily KQT member 1 (Homo sapiens) (UniProt P15382+P51787); test: block of human IKs channel complex – CHO-K1 cells, thallium flux, FluxOR, selectivity assay for KCNQ1 inhibitor project (AID 652147;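 active means mean percent inhibition of duplicate wells above the buffer-only control mean plus 3 SD of those controls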;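 further: 0% = buffer only wells and 100% = XE-991 inhibitor control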); details: KCNQ1/KCNE1 cells, FluxOR thallium flux fluorescence, at 10 µM; hits give high values
Potassium voltage-gated channel subfamily E member 1 (Homo sapiens) + Potassium voltage-gated channel subfamily KQT member 1 (Homo sapiens), sequence (P51787 whole entry, looked up): as the sequence (P51787 whole entry, looked up) above

CN1CCN(c2ccc([N+](=O)[O-])c(Sc3nc4ccccc4[nH]3)c2)CC1
active: membrane potential signal change [1] -66.5% | percent change from control (negative = decrease, positive = increase) [3] -14.5% | inhibition [4] 58.5% | inhibition [5] 52.5%
inactive: outcome [2] | outcome [6]

N=c1c2c3c(sc2ncn1CCCN1CCOCC1)CCCCC3
active: inhibition [4] 52.5%
inactive: outcome [1] | outcome [2] | outcome [3] | outcome [5] | outcome [6]

CCCN(CCc1ccccc1)C1CCc2c(O)cccc2C1 (stereo not given)
inactive: outcome [2] | outcome [5]
active: membrane potential signal change [1] 202% | percent change from control (negative = decrease, positive = increase) [3] 45.5% | inhibition [4] 68.5% | activation [6] 88.5%

CSCCC(NC(=O)c1ccc(=O)n(C)n1)c1nc2ccccc2[nH]1 (stereo not given)
inactive: outcome [1] | outcome [2] | outcome [3] | outcome [4] | outcome [5] | outcome [6]

O=C1c2ccccc2C(=O)c2c1cccc2N1CCN(CCO)CC1
active: membrane potential signal change [1] -367% | inhibition [2] 64% | percent change from control (negative = decrease, positive = increase) [3] -80.5% | inhibition [4] 60% | inhibition [5] 78.5%
inactive: outcome [6]

CCCCN(CCCC)CC(O)Cn1c2ccccc2c(=O)c2ccccc21 (stereo not given)
inactive: outcome [1] | outcome [2] | outcome [3]
active: inhibition [4] 85.5% | inhibition [5] 69%

O=S(=O)(c1cccc(Cn2nnc(-c3ccc(F)cc3)n2)c1)N1CCOCC1
inactive: outcome [1] | outcome [2] | outcome [3] | outcome [4] | outcome [5] | outcome [6]

N=c1c2c3c(sc2nc2n1CCCCC2)CCCC3
inactive: outcome [2] | outcome [6]
active: membrane potential signal change [1] -118% | percent change from control (negative = decrease, positive = increase) [3] -22.5% | inhibition [4] 55.5% | inhibition [5] 61%

CCOc1ccc(/C(O)=C2/C(=O)C(=O)N(Cc3cccnc3)C2c2ccc(N(C)C)cc2)c(C)c1 (stereo not given)
inactive: outcome [1] | outcome [2] | outcome [3] | outcome [4] | outcome [5] | outcome [6]

CN1CCN(C(=O)N2c3ccccc3CCc3ccccc32)CC1
inactive: outcome [1] | outcome [2] | outcome [4] | outcome [5]
active: percent change from control (negative = decrease, positive = increase) [3] 14.5%

CCCCN(C)CCCNC(=O)c1cc(-c2cccs2)nc2ccccc12
inactive: outcome [1] | outcome [2] | outcome [5] | outcome [6]
active: percent change from control (negative = decrease, positive = increase) [3] -13% | inhibition [4] 65.5%

O=C(C[n+]1ccc2c(c1)nnn2-c1ccccc1)c1ccc(Cl)cc1
active: membrane potential signal change [1] -110% | percent change from control (negative = decrease, positive = increase) [3] -37.5% | inhibition [4] 62% | inhibition [5] 56%
inactive: outcome [2] | outcome [6]

CC(C)c1ccc(NC(=O)Cn2ncc3ccccc32)cc1
inactive: outcome [1] | outcome [2] | outcome [3] | outcome [4] | outcome [5] | outcome [6]

CC(=O)Nc1ccc(NC(=O)CN2CCCC(C)C2)c(Cl)c1 (stereo not given)
inactive: outcome [1] | outcome [2] | outcome [3] | outcome [4]
active: inhibition [5] 66%

COC(=O)c1ccccc1NC(=O)C1CCN(S(=O)(=O)c2cc(OC)ccc2OC)CC1
inactive: outcome [1] | outcome [2] | outcome [4] | outcome [5]
active: percent change from control (negative = decrease, positive = increase) [3] 13%

CCOC(=O)C1=NN(c2ccc(Cl)cc2)/C(=C/C2=NCCc3cc(OC)c(OC)cc32)S1
active: percent change from control (negative = decrease, positive = increase) [3] -15.5%
inactive: outcome [1] | outcome [2] | outcome [4] | outcome [5] | outcome [6]

Clc1ccc(-n2nnnc2-c2cnc(-c3ccccn3)nc2-c2cccs2)cc1
active: membrane potential signal change [1] 133% | percent change from control (negative = decrease, positive = increase) [3] 19.5%
inactive: outcome [2] | outcome [4] | outcome [5]

Cc1ccc(NC(=S)N(CCCN2CCCC2)Cc2cccn2Cc2ccc(Cl)cc2)cc1
inactive: outcome [1] | outcome [2] | outcome [3] | outcome [5] | outcome [6]
active: inhibition [4] 47.5%

O=C(O)c1ccc(NC(=O)c2ccc(COc3ccc(Cl)cc3)o2)cc1
inactive: outcome [1] | outcome [2] | outcome [3] | outcome [4] | outcome [5] | outcome [6]

Cc1c(CCOC(=O)CC23CC4CC(CC(C)(C4)C2)C3)sc[n+]1Cc1ccc([N+](=O)[O-])cc1
active: membrane potential signal change [1] -103% | percent change from control (negative = decrease, positive = increase) [3] -29.5%
inactive: outcome [2] | outcome [4] | outcome [5] | outcome [6]

Cc1cccc(NC(=S)NCCN(C2CCCCC2)C2CCCC2)c1
active: membrane potential signal change [1] 129% | percent change from control (negative = decrease, positive = increase) [3] 24.5% | inhibition [4] 68.5% | inhibition [5] 44.5%
inactive: outcome [2]

CCc1ccc(-c2cc(C(=O)NN3CCN(C)CC3)c3ccccc3n2)cc1
inactive: outcome [1] | outcome [2] | outcome [3] | outcome [5] | outcome [6]
active: inhibition [4] 41%

Cc1nc(C(=O)NCc2ccccc2)sc1C1(C)CC(c2cccnc2)=NO1 (stereo not given)
active: inhibition [2] 97.5% | inhibition [5] 114%
inactive: outcome [1] | outcome [3] | outcome [4]

Nc1ccc(C(=O)N2CCN(S(=O)(=O)c3ccc(Cl)cc3)CC2)cc1[N+](=O)[O-]
inactive: outcome [1] | outcome [2] | outcome [3] | outcome [4]
active: inhibition [5] 72.5%

CCOc1nc(NCCN2CCOCC2)nc(Nc2ccc(C)cc2)n1
inactive: outcome [2] | outcome [4] | outcome [5]
active: membrane potential signal change [1] 98% | percent change from control (negative = decrease, positive = increase) [3] 15%

COc1cc2c(cc1OC)C(/C=C/c1ccco1)=NCC2
inactive: outcome [6]
active: membrane potential signal change [1] -362% | inhibition [2] 83% | percent change from control (negative = decrease, positive = increase) [3] -64% | inhibition [4] 62% | inhibition [5] 72.5%

Cn1c(/C(C#N)=C2/CCCCCN2)nc2ccccc21
inactive: outcome [1] | outcome [2] | outcome [3] | outcome [4] | outcome [5] | outcome [6]

COc1ccc(C(=O)C2CCCN(Cc3cccn3-c3ccccn3)C2)c(C)c1 (stereo not given)
inactive: outcome [1] | outcome [6] | fluorescence ratio (Tl flux) [8] 0.496
active: inhibition [2] 140% | percent change from control (negative = decrease, positive = increase) [3] -17.5% | inhibition [4] 99% | inhibition [5] 107% | inhibition [7] 41.5% | inhibition [9] 89% | inhibition [10] 39.5%

COc1cc(CNCCN(C)C)ccc1OCc1c(F)cccc1Cl
active: membrane potential signal change [1] 142% | percent change from control (negative = decrease, positive = increase) [3] 15.5% | inhibition [4] 49% | activation [6] 56%
inactive: outcome [2] | outcome [5]

CC(=O)c1cc(NC(=O)c2ccccc2)c(=O)oc1/C=C/N(C)C
inactive: outcome [5] | outcome [6]
active: membrane potential signal change [1] 868% | inhibition [2] 196% | percent change from control (negative = decrease, positive = increase) [3] 43% | inhibition [4] 35.5%
